Results from ChEMBL document CHEMBL3988442, “University of Dundee, Small-Polar-MMV Screening Library” (2021).
For some of these results: Results with a measured potency or affinity are listed apart.

Experiments:
Set-up in all cases: scale not given: direction of the effect not stated beside the values
[1] = target: Protein translocase subunit SecA (Escherichia coli (strain K12)) (UniProt P10408); experiment: Assay to Identify E. coli SecA ATPase Inhibitors; format: functional; conditions: 30 µM
[2] = target: T1, Ubiquitin-activating enzyme e1, putative (Leishmania donovani (strain BPK282A1)) (UniProt E9BSI1); experiment: Leishmania donovani Ubiquitin Activating Enzyme (LdE1); format: functional; conditions: 30 µM
T1 sequence (whole entry): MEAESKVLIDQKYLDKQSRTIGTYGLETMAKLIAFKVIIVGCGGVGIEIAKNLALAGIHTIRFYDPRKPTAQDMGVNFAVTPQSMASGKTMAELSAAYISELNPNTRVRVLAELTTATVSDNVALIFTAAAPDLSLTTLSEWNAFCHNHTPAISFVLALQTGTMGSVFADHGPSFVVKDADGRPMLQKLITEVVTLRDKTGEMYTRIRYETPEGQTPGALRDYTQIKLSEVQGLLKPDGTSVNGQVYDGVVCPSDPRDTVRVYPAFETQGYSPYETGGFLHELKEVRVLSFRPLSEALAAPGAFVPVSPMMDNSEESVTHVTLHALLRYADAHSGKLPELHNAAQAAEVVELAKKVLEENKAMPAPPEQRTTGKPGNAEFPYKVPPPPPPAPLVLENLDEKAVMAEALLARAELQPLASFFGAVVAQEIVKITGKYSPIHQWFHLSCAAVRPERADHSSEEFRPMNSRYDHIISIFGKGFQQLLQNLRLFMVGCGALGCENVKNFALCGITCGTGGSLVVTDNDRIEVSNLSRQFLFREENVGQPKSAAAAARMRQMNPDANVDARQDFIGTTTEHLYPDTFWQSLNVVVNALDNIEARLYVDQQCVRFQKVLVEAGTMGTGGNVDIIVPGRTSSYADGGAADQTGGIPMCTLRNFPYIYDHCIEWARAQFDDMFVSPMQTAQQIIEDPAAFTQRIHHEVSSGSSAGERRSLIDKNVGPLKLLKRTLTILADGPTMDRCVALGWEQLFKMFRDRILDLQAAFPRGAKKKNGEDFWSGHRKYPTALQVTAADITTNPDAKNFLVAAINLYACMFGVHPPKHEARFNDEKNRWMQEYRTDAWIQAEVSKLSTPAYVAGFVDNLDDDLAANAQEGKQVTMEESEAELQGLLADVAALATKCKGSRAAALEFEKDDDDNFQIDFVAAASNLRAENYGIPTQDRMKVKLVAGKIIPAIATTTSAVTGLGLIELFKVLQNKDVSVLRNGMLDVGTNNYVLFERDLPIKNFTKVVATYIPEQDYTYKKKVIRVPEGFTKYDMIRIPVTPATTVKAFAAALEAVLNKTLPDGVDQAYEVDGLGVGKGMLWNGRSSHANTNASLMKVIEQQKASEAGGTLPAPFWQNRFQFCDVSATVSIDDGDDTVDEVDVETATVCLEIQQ

[3] = target: AMP-activated protein kinase, AMPK (Homo sapiens) (UniProt P54646+O43741+P54619+Q9UGJ0+Q9Y478+Q13131+Q9UGI9); experiment: AMP-dependent Kinase enzyme assay. An in vitro enzyme assay that detects ADP turnover that is directly proportional to AMPK activity. This uses naive AMPK that is activated during the assay with MK-8722; format: functional; conditions: 30 µM
[4] = target: Sialic acid-binding Ig-like lectin 9 (Homo sapiens) (UniProt Q9Y336); experiment: Hs-Siglec9 ALPHAscreen SOP 20170721; conditions: 10 µM
Trypanosoma cruzi = experiment: Trypanosoma cruzi phosphomannomutase and mannose-1-phosphate guanylyltransferase assay; format: functional; conditions: 10 µM
[5] = target: T2, Arginase-2, mitochondrial (Homo sapiens) (UniProt P78540); experiment: in vitro enzyme assay to detect the production of urea directly proportional to the activity of Arginase II; format: functional; conditions: 33.3 µM; also: in the data most compounds retested in dose-response had high values
T2 sequence (whole entry): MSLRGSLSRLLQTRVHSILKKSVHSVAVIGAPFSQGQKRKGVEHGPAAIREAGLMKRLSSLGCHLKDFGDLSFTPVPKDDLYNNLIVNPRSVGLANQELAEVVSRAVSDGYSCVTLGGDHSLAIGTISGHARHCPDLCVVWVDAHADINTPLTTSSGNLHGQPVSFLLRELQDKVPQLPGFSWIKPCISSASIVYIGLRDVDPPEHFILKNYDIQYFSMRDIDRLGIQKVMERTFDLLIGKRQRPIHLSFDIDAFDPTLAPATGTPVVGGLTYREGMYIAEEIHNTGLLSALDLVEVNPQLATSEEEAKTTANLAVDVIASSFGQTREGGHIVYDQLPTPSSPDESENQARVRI

[6] = target: T3, Proteasome subunit beta (Trypanosoma cruzi) (UniProt O96673); experiment: Trypanosoma cruzi proteasome chymotrypsin-like activity (TcProtChymo) assay.; also: in the data most compounds retested in dose-response had high values; format: functional; conditions: 9.37 µM
T3 sequence (whole entry): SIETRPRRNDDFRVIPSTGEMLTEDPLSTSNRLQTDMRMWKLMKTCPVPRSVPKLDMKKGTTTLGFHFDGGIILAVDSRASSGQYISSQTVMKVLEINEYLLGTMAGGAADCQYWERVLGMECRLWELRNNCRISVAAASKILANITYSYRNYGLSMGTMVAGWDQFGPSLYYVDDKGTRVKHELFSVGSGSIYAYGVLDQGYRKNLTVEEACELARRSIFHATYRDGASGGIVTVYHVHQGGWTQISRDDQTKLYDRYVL

Homo sapiens = species on record: Homo sapiens; experiment: To identify inhibition of the IFN signalling (Jak-Stat) pathway via expression of an eGFP reporter gene under the control of an IFN-stimulated response element (ISRE) containing MxA promoter.; format: functional; conditions: 30 µM
[7] = target: T4, Tyrosyl-tRNA synthetase, putative (Trypanosoma cruzi (strain CL Brener)) (UniProt Q4DSP6); experiment: Trypanosoma cruzi tyrosyl tRNA synthetase (TcYRS) _High Tyrosine SOP; format: functional; conditions: 30 µM; also: in the data most compounds retested in dose-response had high values
T4 sequence (whole entry): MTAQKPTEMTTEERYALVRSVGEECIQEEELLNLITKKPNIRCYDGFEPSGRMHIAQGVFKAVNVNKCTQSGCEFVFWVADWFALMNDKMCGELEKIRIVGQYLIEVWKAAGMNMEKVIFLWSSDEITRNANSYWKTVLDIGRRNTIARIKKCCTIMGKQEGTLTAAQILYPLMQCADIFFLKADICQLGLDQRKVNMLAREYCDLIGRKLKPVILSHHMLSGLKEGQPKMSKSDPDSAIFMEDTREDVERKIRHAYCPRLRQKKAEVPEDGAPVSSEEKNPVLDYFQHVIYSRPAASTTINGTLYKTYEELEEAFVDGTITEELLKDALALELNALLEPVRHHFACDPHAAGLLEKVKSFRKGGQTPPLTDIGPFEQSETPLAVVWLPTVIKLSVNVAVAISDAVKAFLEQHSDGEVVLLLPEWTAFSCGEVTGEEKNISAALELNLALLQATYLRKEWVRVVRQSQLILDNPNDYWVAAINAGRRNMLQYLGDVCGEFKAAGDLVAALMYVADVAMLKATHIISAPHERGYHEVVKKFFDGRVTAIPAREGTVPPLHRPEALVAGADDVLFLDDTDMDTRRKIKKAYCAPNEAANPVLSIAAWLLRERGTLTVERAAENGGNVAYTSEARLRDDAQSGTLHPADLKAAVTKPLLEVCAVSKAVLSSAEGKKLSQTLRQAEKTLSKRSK

[8] = target: T4, Tyrosyl-tRNA synthetase, putative (Trypanosoma cruzi (strain CL Brener)); experiment: Trypanosoma cruzi tyrosyl tRNA synthetase (TcYRS) SOP; format: functional; conditions: 30 µM
[9] = target: Chromo domain-containing protein 1 (Saccharomyces cerevisiae (strain ATCC 204508 / S288c) (Baker's yeast)) (UniProt P32657); experiment: ScCHD-1 Enzyme Inhibition Assay; format: functional; conditions: 30 µM; also: in the data most compounds retested in dose-response had high values
Chromo domain-containing protein 1 (Saccharomyces cerevisiae (strain ATCC 204508 / S288c) (Baker's yeast)), sequence (P32657 whole entry, the tested form may be a part): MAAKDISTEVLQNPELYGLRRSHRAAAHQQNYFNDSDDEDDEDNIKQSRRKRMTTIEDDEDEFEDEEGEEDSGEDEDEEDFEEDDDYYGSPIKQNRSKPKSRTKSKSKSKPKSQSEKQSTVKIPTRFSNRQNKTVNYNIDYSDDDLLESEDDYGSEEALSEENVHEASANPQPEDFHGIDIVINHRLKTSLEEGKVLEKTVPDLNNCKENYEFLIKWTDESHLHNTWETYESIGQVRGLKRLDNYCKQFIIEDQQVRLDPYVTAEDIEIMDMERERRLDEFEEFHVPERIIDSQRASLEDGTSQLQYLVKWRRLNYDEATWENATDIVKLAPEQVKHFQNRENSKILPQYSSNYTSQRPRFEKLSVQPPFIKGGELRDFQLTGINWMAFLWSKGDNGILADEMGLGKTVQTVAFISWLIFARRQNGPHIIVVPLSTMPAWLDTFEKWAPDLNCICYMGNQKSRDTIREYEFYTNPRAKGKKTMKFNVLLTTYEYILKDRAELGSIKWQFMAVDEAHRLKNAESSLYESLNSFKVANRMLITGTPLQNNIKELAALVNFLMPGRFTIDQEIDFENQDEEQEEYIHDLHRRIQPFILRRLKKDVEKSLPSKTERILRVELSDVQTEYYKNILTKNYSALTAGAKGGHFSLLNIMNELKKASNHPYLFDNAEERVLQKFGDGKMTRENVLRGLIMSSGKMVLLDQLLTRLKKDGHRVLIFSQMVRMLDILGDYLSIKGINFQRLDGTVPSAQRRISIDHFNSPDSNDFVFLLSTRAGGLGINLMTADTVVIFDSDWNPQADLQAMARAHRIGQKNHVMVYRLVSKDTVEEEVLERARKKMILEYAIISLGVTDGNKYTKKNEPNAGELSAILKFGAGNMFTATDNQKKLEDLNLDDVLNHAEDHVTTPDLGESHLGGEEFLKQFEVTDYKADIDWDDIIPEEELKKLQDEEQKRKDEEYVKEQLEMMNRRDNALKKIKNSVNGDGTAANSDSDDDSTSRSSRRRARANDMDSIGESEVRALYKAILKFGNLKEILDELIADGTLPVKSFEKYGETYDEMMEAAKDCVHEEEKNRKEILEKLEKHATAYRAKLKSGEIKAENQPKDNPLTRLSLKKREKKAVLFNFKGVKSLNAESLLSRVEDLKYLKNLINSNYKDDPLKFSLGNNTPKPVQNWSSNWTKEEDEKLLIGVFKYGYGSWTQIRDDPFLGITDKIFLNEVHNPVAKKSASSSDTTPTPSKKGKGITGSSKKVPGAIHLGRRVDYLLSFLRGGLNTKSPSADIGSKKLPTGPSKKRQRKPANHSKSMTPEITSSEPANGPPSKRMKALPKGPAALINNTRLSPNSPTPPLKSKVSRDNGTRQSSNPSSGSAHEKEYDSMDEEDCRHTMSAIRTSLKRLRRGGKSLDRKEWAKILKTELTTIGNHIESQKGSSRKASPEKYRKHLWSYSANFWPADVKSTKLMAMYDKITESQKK

Sialic acid-binding Ig-like lectin 9 (Homo sapiens), sequence (Q9Y336 whole entry): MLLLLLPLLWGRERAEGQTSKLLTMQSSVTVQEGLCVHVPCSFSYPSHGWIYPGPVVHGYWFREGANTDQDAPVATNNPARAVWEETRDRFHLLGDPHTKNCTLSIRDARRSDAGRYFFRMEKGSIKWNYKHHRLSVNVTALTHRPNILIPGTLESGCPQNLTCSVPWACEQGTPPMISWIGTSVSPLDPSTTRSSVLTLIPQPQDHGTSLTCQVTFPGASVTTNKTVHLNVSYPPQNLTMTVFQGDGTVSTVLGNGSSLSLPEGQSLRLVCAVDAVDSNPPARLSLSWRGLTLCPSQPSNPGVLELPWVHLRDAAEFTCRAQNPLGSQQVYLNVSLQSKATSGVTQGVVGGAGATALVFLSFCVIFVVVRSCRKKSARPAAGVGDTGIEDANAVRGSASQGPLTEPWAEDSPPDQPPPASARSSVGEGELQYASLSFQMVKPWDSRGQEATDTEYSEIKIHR
Protein translocase subunit SecA (Escherichia coli (strain K12)), sequence (P10408 whole entry): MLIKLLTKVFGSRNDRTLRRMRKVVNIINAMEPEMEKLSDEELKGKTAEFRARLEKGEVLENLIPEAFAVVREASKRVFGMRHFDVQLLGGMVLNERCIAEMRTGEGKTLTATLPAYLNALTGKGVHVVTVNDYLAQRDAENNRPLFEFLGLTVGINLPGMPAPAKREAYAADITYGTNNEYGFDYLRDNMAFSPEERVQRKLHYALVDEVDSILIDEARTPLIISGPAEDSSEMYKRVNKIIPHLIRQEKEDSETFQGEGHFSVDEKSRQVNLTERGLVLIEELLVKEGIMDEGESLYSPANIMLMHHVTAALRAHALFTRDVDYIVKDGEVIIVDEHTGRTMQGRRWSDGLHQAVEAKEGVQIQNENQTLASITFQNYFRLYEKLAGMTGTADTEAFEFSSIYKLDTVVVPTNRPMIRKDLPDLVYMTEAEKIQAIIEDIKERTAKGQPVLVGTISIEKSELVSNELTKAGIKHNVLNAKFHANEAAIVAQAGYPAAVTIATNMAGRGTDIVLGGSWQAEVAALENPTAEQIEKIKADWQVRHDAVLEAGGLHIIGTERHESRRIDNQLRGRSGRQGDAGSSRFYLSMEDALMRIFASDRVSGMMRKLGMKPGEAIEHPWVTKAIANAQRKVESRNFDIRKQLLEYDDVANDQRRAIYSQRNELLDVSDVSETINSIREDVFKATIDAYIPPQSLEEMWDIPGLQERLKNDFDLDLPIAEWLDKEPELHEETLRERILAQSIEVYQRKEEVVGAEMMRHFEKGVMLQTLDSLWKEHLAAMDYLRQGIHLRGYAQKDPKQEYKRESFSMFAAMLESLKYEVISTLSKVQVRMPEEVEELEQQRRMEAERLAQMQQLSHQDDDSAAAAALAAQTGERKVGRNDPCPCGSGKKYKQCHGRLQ

| Compound | Percent Effect [1] | Percent Effect [2] | Percent Effect [3] | Percent Effect [4] | Percent Effect (Trypanosoma cruzi) | Percent Effect [5] | Percent Effect [6] | Percent Effect (Homo sapiens) | Percent Effect [7] | Percent Effect [8] | Percent Effect [9] |
| --- | --- | --- | --- | --- | --- | --- | --- | --- | --- | --- | --- |
| O=S(=O)(C1CC1)N1CCO[C@H]2[C@H](OCC3CCCC3)CC[C@@H]21 | -4.67% | 0% | 1.22% | -1.17% | 4.83% | -45.7% | 2.05% | -5.99% | 0% | 5% | -4.13% |
| COc1nc(C)c(C(=O)N(C)Cc2nc(-c3ccccn3)no2)s1 | -2.52% | 13.3% | -11.2% | 4.23% | 4.97% | -3.65% | 18.3% | -0.294% | 6.01% | 13.6% | -0.207% |
| CN(C)C(=O)Cc1nc(CN2CCCCC2Cn2cccn2)cs1 (stereo not given) | -2.18% | -2.63% | 87.3% | -6.24% | 1.07% | -2.37% | 12.8% | 9.75% | 1.06% | -5.2% | -0.00308% |
| O=C(NC1(c2nnn(CCO)n2)CCCC1)c1ccccc1 | -3.12% | 8% | -5.64% | 17.4% | 3.41% | 17.7% | 1.57% | -6.59% | 6.01% | 16.1% | -4.4% |
| COc1cccc(F)c1C(=O)N1C[C@@H](CN(C)CCO)[C@@H](CO)C1 | -8.11% | 5.2% | -2.26% | 3.34% | -2.26% | -5.52% | 2.16% | -11% | 2.15% | 8.64% | -0.727% |
| CCS(=O)(=O)N1CCCc2ccc(NC(=O)Cc3ccc(F)cc3)cc21 | 0.369% | 7.79% | -1.04% | -9.41% | -5.82% | 0.645% | 8.53% | 65.4% | -5.29% | -6.41% | -13.3% |
| CN(Cc1cnccn1)C(=O)c1ccnc(OC2CCC2)c1 | 2.54% | -2.7% | 1.16% | 4.85% | 0.193% | 1.43% | 1.9% | 4.71% | -0.529% | 4.88% | 8.01% |
| Cn1c(CC2CCS(=O)(=O)C2)nnc1SCCOc1ccccc1F (stereo not given) | -0.675% | 2.7% | 2.63% | 12.8% | 2.64% | 30.5% | 2.15% | -9.3% | -2.15% | 6.17% | -9.15% |
| CN(Cc1ccccn1)C1COC2(CCN(Cc3nccs3)CC2)C1 (stereo not given) | -4.64% | 21.3% | -8.85% | -0.12% | 1.35% | -57.5% | 12.8% | 5.05% | 5.21% | 20% | -11.7% |
| O=C(c1cccc(OC2CCCC2)c1)N1CCCC(n2cncn2)C1 (stereo not given) | -4.01% | 5.41% | 12.1% | 4.98% | 5.57% | -5.61% | -3.06% | 21.5% | 7.39% | 13.6% | -11.7% |
| c1cnnc(NCC2CN(CCN3CCCCC3)CCO2)c1 (stereo not given) | -2.02% | -7.79% | 5.05% | 6.18% | 9.74% | -3.56% | 1.01% | -18.9% | 0.971% | 7.32% | -2.7% |
| Cc1cccc(C2(CNC(=O)CCN3C(=O)CCC3=O)CCCC2)c1 | -5.2% | 10.1% | 1.38% | 0.402% | 5.95% | -4.56% | 3.36% | 8.93% | 9.36% | 13.9% | -5.07% |
| COc1cccc(CN2CCN(c3ccc4nncn4n3)C(C)C2)c1 (stereo not given) | -6.29% | -20.8% | -1.07% | -4.72% | -3% | 0.712% | -1.86% | 85.3% | 6.8% | -2.44% | 5.81% |
| COc1ncccc1CNc1cc(N2CCCC2CO)ncn1 (stereo not given) | -1.73% | 2.6% | -6.5% | 5.75% | 3.75% | -8.54% | 13.3% | 20.9% | 3.88% | 12.2% | -10.4% |
| Cc1cc(C(=O)N2CCc3ncc(CN4CCOCC4)n3CC2)no1 | -4.01% | 0% | 1.62% | 0.585% | 0.0978% | -15.6% | -3.51% | -3.46% | -3.24% | -5.13% | 8.28% |
| Cc1ccc(C(=O)N2C[C@@H]3OCCN(CCN4CCCC4)[C@@H]3C2)cn1 | -3.52% | 8.11% | 0.326% | -5.24% | -2.25% | 2.23% | 21% | -5.79% | 5.41% | 15.4% | -1.17% |
| CCSCC(C)NCc1nncn1C1CCCCC1 (stereo not given) | -0.842% | 6.94% | -1.51% | -1.31% | 2.23% | 0.883% | 16% | -2.28% | 11.6% | 20.5% | -4.13% |
| Cc1ccc(CNCC2CCc3nnc(C(C)C)n3C2)s1 (stereo not given) | -1.99% | -1.39% | -8.87% | -3.91% | -1.46% | -3.97% | 4.56% | -6.98% | 1.05% | 0% | -1.15% |
| CC(=O)NCCNC(=O)c1sc(-c2ccc(Cl)s2)nc1C | -6.51% | 10.8% | 5.52% | -4.05% | -5.29% | 1.29% | 4.67% | 11.1% | 0.99% | -79.3% | -0.599% |
| COc1ccc(CN2C[C@H](OCC3CCOCC3)[C@H]3COC[C@H]32)cc1 | -0.325% | 0% | -1.04% | 9.22% | -0.992% | -3.99% | 15.3% | 3.85% | 11.5% | 11.1% | -1.49% |
